NSD2 HMT inh: blocks human histone methyltransferase NSD2. O96028. NSD2 peptide methylation, AlphaScreen, 120 min. inhibition, % at 12.5 µM. 0.54% of 310,000 active. AID 743445; in the data active means inhibition above about 50%
Target sequence (O96028 whole entry, looked up): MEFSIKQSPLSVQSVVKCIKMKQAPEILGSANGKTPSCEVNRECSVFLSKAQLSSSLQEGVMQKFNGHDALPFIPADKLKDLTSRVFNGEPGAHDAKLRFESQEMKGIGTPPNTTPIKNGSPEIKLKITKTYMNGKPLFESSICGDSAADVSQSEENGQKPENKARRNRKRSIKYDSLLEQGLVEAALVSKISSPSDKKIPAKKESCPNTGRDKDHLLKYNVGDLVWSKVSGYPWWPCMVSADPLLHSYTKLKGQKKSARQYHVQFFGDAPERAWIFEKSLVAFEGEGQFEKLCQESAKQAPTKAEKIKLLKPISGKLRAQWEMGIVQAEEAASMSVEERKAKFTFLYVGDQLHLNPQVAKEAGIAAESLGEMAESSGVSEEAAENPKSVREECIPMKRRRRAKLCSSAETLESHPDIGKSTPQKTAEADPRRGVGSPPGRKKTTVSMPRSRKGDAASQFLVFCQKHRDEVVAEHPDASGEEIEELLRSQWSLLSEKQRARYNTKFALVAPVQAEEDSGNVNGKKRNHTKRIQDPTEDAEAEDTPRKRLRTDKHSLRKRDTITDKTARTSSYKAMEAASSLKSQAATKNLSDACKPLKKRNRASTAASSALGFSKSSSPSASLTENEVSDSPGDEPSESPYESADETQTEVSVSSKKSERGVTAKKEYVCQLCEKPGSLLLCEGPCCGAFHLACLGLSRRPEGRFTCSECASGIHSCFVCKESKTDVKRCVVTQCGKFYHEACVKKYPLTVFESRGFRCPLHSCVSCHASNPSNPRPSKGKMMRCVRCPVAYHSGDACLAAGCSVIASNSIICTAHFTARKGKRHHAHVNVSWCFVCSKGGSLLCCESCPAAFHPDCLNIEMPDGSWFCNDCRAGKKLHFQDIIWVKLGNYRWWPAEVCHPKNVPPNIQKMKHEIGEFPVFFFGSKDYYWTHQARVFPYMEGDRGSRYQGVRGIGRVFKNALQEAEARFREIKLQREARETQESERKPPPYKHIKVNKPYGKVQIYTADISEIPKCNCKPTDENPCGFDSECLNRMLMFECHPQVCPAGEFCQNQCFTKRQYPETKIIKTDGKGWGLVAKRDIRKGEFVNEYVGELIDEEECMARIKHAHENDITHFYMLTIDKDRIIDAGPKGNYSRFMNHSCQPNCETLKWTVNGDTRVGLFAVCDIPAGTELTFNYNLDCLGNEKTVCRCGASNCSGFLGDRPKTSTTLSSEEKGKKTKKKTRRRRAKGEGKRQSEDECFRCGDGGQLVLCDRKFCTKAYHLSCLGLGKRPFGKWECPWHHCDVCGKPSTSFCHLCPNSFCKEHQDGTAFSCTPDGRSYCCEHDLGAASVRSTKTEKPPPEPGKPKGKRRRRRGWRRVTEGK
PglD inh: blocks C. jejuni PglD acetyltransferase activity; purified PglD enzyme, DTNB colorimetric CoA detection; inhibition, % at 12.5 µM; 0.098% of 360,000 active; in the data active means inhibition above about 16%, passing the limit was not always enough
C2C12 statin: suppression of simvastatin myotoxicity; C2C12 myotubes + simvastatin, ATP luminescence, 48 h; scaled: DMSO 0, geranylgeraniol control 100; rescue of ATP level, % at 7.49 µM; 0.78% of 330,000 active;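 active means mean ATP rescue above about 67%, or every replicate alone reaching that limit, limit read from the data, passing the limit was not always enough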;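 further: myotubes were challenged with 10 µM simvastatin during compound exposure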
miR122 inh: miR-122 inhibition in Huh7 cells. 0.3% of 340,000 active. Huh7 miR-122 Renilla luciferase sensor, 48 h; neutral wells = 0, positive control = 100. activation (reporter increase), % at 12.5 µM;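 active means mean replicate activation score at least 90 and every replicate individually at or above 90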;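 further: higher luciferase means less miR-122 activity so hits act as miR-122 inhibitors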
PglD inh SP: PglD (C. jejuni) inhibition confirmation; shares compounds with PglD inh; Purified C. jejuni PglD, DTNB absorbance 412 nm; inhibition, % at 20 µM; 320 tested, under 10 active; AID 743156;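 active means mean inhibition across replicates of at least 20% with every single replicate also at 20% or more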;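 further: initial rate of CoA release by acetyl transfer from AcCoA to the UDP-4-amino sugar; 0% = median of neutral control wells and 100% = median of positive control wells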
Active calls of the source: *; . = no result given; [ ] = remark or other dose. In the library only some 1.2% were active in any assay of this set; here they are far more common.

SMILES	NSD2 HMT inh	PglD inh	C2C12 statin	miR122 inh	PglD inh SP
Nc1ccc(-c2cnc(-c3ccc(N)cc3)nc2)cc1	1	31*	15	5	3
O=C(NNS(=O)(=O)c1ccccc1)c1sccc1-n1cccc1	.	3	-6	3	.
c1cncc(CNc2nc(-c3cccnc3)nc3ccccc23)c1	-3	24*	3	9	3
O=C(CCCCCCC(=O)NCc1ccccc1)NCc1ccccc1	-3	84*	3	-11	-13
CC1Cc2cc(S(=O)(=O)NCCC(=O)NCc3ccc(F)cc3)ccc2N1C(=O)C1CC1 (configuration not stated)	.	.	3	-9	.
C[C@H]1CN([C@@H](C)CO)C(=O)Cc2cc(NS(C)(=O)=O)ccc2O[C@H]1CN(C)Cc1ccc(-c2ccccc2)cc1	.	5	-14	4[16.7 µM]	.
O=C(Cc1cccnc1)N1[C@@H](CO)[C@@H]2c3ccccc3NC[C@@H]21	.	0	-2	-32[16.7 µM]	.
CN(C)C(=O)CSc1nnc(-c2cc(-c3cccs3)nc3ccccc23)o1	-2	54*	-11	-2	-8
CC(C)NC(=O)N(C)C[C@@H]1Oc2ncc(C#CC3CCCCC3)cc2C(=O)N([C@H](C)CO)C[C@H]1C	.	.	26	-4[16.7 µM]	.
CC(C)CC#Cc1cnc2c(c1)C(=O)N([C@H](C)CO)C[C@H](C)[C@H](CN(C)C(=O)c1cnccn1)O2	.	-5	-1	6[16.7 µM]	.
COc1cccc(S(=O)(=O)N(C)C[C@@H]2Oc3cc(C#CCN(C)C)ccc3S(=O)(=O)N([C@@H](C)CO)C[C@H]2C)c1	.	15	-112	-10[16.7 µM]	.
C[C@H](CO)N1C[C@H](C)[C@H](CN(C)S(=O)(=O)c2ccc(Cl)cc2)Oc2c(NC(=O)C3CCCCC3)cccc2C1=O	.	-1	2	-2[16.7 µM]	.
CC(C)OCCCn1c(=NC(=O)c2cccs2)c(C#N)cc2c(=O)n3ccccc3nc21	0	68*	.	-5	-8
CO[C@@H]1CN(C)C(=O)c2cc(NS(C)(=O)=O)ccc2OC[C@@H](C)N(CC2CCCCC2)C[C@H]1C	.	-5	4	-18[16.7 µM]	.
O=C1/C(=C/c2cccs2)SC(=S)N1NS(=O)(=O)c1ccccc1	6	-22	6	-2	.
CCCCOc1ccc(CC(=O)NCC(=O)O)cc1	1	23*	.	2	-3
O=C(O)/C(=C\c1ccc(Br)cc1)NC(=O)c1cccs1	1	25*	0	14	2
C[C@@H]1CN([C@@H](C)CO)C(=O)c2cc(C3=CCCCC3)cnc2O[C@@H]1CN(C)C(=O)c1ccncc1	.	5	23	13[16.7 µM]	.
C=CCc1c(OC)ccc2c1c(S(=O)(=O)c1ccc(C)cc1)cn2COC	2	22*	9	53	1
CN1/C(=C\C(=O)Nc2cccc(Cl)c2)C(C)(C)c2ccccc21	-2	20*	-10	-4	13
Cc1c(C(=O)O)oc2c3c(ccc12)OCCO3	2	24*	35	-4	-2
CCN=C1Sc2nc3ccc(OCC)cc3cc2CN1CCOC	1	21*	-3	-6	-1
CC(C)Oc1cc(F)ccc1-c1cc(C(=O)Nc2cccc(C(F)(F)F)c2)[nH]n1	-6	24*	-14	-9	-12
C[C@@H]1CN([C@H](C)CO)C(=O)c2cc(NC(=O)Cc3ccccc3)ccc2O[C@@H](C)CCCCO[C@H]1CN(C)Cc1ccc(Cl)c(Cl)c1	.	-1	-16	-5[16.7 µM]	.
C[C@@H]1CCCCO[C@@H](CN(C)Cc2ccncc2)[C@@H](C)CN([C@@H](C)CO)C(=O)c2cc(NC(=O)C3CCCCC3)ccc2O1	.	.	-72	-3[16.7 µM]	.
SMILES	NSD2 HMT inh	PglD inh	C2C12 statin	miR122 inh	PglD inh SP
COc1cc(NC(=O)Cc2nn(C)c(=O)c3ccccc23)cc(OC)c1	-2	21*	6	-2	-5
CS(=O)(=O)Nc1cccc(NC(=O)c2cccc3c(-c4cccnc4)coc23)c1	5	35*	3	3	1
CCn1cc(C(=O)NCCCN2CCCC(C)C2)c(=O)c2cc(S(=O)(=O)N3CCOCC3)ccc21 (configuration not stated)	1	24*	8	-2	8
O=S(=O)(c1cccs1)N1CCN(Cc2nc3ccccc3s2)CC1	0	24*	21	-1	-1
COc1cc(/C=N\NC(=O)c2ccc(C)nc2)ccc1OC(=O)c1cccc(F)c1	1	29*	-3	-1	-7
C[C@H](CO)N1C[C@H](C)[C@H](CN(C)C(=O)Cc2ccccc2)Oc2ncc(C#Cc3ccccc3F)cc2C1=O	.	-1	-55	-7[16.7 µM]	.
c1ccc(COc2ncnc3c2ncn3CCCNCc2cccs2)cc1	.	28*	-2	2	1
COCc1nc2ccccc2n1CCOc1ccccc1OC	0	24*	5	-1	-1
NC(=O)CC(NC(=O)c1ccc(Cl)cc1)C(=O)NCCc1ccc(S(N)(=O)=O)cc1 (configuration not stated)	-1	23*	-2	3	0
CCOc1cc(N2CCOCC2)c(OCC)cc1NC(=O)C(C)C	19	-1	3	12	.
C[C@@H]1CN([C@H](C)CO)C(=O)Cc2cc(NC(=O)CCN3CCOCC3)ccc2O[C@@H]1CN(C)Cc1ccc(Cl)c(Cl)c1	.	3	27	0[16.7 µM]	.
COC(=O)C1CSC(C(=O)OC)N1C(=O)CN1CCN(c2ccc(OC)cc2)CC1 (configuration not stated)	5	59*	.	1	3
O=C(NCC1CCCO1)[C@@H]1CSC2c3ccccc3C(=O)N21 (some centres not stated)	-3	22*	0	-7	-6
O=C(NC1CCC1)[C@@H]1[C@@H](CO)[C@@H]2Cn3c(ccc(-c4ccncc4)c3=O)[C@H]1N2Cc1cocn1	.	-2	-199	-4[16.7 µM]	.
CCc1ccc(C(O)c2ncc(-c3ccccc3F)[nH]2)cc1 (configuration not stated)	0	11	.	.	.
Cc1ccc(CN(c2ccc(C(=O)NCc3ccc4c(c3)OCO4)cc2)S(C)(=O)=O)cc1	-1	27*	-2	3	-2
CCC(=O)C1=C(O)C(c2cccc(Oc3ccccc3)c2)CCC1=O (configuration not stated)	0	28*	-1	5	1
COc1cc2cc(CCCOC(=O)c3ccc(C(F)(F)F)cc3)oc(=O)c2cc1OC	.	35*	9	-1	6
CCCCN(CC)S(=O)(=O)N1CCC(C(=O)NCCCN2CCOCC2)CC1	-2	.	.	.	.
C[C@H](CO)N1C[C@H](C)[C@H](CN(C)Cc2ccc(C(=O)O)cc2)OCCCC[C@H](C)Oc2ccc(NC(=O)c3ccccc3)cc2C1=O	.	0	.	11[16.7 µM]	.
C[C@H]1CCCCO[C@H](CN(C)S(=O)(=O)c2cccs2)[C@@H](C)CN([C@@H](C)CO)C(=O)c2cc(NC(=O)Nc3ccc(F)cc3)ccc2O1	.	-3	-84	15[16.7 µM]	.
CC=Cc1ccc2n(c1=O)C[C@@H]1[C@@H](CO)[C@H](C(=O)NCC3CC3)N(Cc3ccncc3)[C@H]21 (mixture of isomers)	.	2	-23	3[16.7 µM]	.
COc1ccc(/C=C(/NC(=O)c2ccccc2)C(=O)N2CCCC2)cc1	-1	58*	-4	.	-7
Cc1noc(C)c1S(=O)(=O)N(C)C[C@H]1Oc2c(NC(=O)C3CCCCC3)cccc2C(=O)N([C@H](C)CO)C[C@H]1C	.	-1	12	4[16.7 µM]	.
COc1ccccc1-c1nnc(SCc2ccccn2)n1C	-1	62*	-17	2	-3
CCOC(=O)c1nn(-c2ccccc2)c(=O)c2c(N)scc12	-6	2	-14	-1	.

Bioassay records (PubChem)
